The structures appear in SMILES notation. Inconclusive results are not listed. Calls of active or inactive are those of the source. How the source made its calls: active means hit-call score of the fitted dose curve at least 0.9, where 1 is the maximum; inconclusive means response in the unintended direction; inactive means score below 0.9.

Chain of Cellular tumor antigen p53 (Homo sapiens) (P04637 whole entry, looked up): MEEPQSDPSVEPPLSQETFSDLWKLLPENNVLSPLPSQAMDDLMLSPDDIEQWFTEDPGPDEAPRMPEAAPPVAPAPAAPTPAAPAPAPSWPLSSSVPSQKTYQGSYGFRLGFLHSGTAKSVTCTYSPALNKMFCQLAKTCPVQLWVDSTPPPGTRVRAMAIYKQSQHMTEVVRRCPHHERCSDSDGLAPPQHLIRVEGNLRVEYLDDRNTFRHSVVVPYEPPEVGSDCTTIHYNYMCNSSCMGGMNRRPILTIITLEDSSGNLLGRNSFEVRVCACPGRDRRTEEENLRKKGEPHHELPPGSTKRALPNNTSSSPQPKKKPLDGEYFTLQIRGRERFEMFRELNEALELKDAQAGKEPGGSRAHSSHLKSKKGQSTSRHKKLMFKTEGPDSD

The target in this test is Cellular tumor antigen p53 (Homo sapiens) (UniProt P04637). The experiment in a line: TOX21_p53_BLA_p4_ratio: Tox21 HCT-116 p53 Agonism Beta-lactamase Assay, Ratio, Phase 4 (AID 2283601). In a few lines:
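HCT116 cells carrying an inducible beta-lactamase reporter were plated at 4000 cells/well, rested 5 h, then exposed to compounds in DMSO (217-fold dilution) for 16 h at 37C. CCF4-AM substrate was loaded 2 h at room temperature; 460/530 nm emission ratio scored gain-of-signal versus DMSO.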
As to `CN(C)CC[C@@H](c1ccc(Cl)cc1)c1ccccn1`, the result was inactive. Consider `Cl/C(=C\n1cncn1)c1ccc(Cl)cc1Cl`, for which the outcome was inactive.

On to `CO/N=C(\C(=O)N[C@@H]1C(=O)N2C(C(=O)O)=C(C[N+]3(C)CCCC3)CS[C@H]12)c1csc(N)n1`, for which the outcome was inactive.

In the case of `Cc1cc(NC(=O)C2=C(O)c3ccccc3S(=O)(=O)N2C)no1`, the outcome was inactive. As for `COc1ccc(C=NNC(=O)c2ccncc2)c(C(=O)O)c1OC`, the result was inactive.

In the case of `CC(C)CCC[C@@H](C)[C@H]1CC[C@H]2[C@@H]3CC[C@@H]4C[C@H](O)CC[C@]4(C)[C@H]3CC[C@]12C`, the outcome was inactive. As for `CCN(CC)CCOC(=O)C1(c2ccccc2)CCCC1`, the entry is “inactive”; as for `Nc1ccc2cc(S(=O)(=O)O)ccc2c1`, “inactive”. The result for `Brc1ccc(-c2ccccc2)cc1` reads “inactive”; that for `CCc1ccc(CC)cc1`, “inactive”; that for `CCn1ccnc1CC1COc2ccccc2O1` (stereo not given), “inactive”. Turning to `COc1ccc(C(=O)NCc2ccc(OCCN(C)C)cc2)cc1OC`, the outcome was inactive.

Regarding `CC(=O)CCC=C(C)CC/C=C(\C)CC/C=C(\C)CCC=C(C)C`, the result was inactive.

As to `O=C1NC(=O)[C@H]2[C@@H]1[C@@H]1C=C[C@H]2C1`, the result was inactive.

`Nc1nc(-c2ccc([N+](=O)[O-])cc2)cs1`: the result was inactive. As for `Brc1cc2ccccc2c2ccccc12`, the entry is “inactive”. On to `CCc1ccc(C(=O)C(C)CN2CCCCC2)cc1` (stereo not given), for which the result was inactive. The result for `c1ccc2nccnc2c1` reads “inactive”. As for `CC(=O)NC(=O)c1ccccc1O`, the entry is “inactive”. As for `C[C@@H]1CC[C@@]2(OC1)O[C@H]1C[C@H]3[C@@H]4CC[C@H]5C[C@@H](O)CC[C@]5(C)[C@H]4CC(=O)[C@]3(C)[C@H]1[C@@H]2C`, the entry is “inactive”; as for `CCCn1c(=O)[nH]c(=O)c2[nH]cnc21`, “inactive”.

For the compound `C#CCN[C@@H]1CCc2ccccc21`, the result was inactive. The result for `CCCCCCCCCCCCCCCCCl` reads “inactive”; that for `O=C1CC[C@H](C(=O)N2CCCCC2)N1`, “inactive”; that for `c1cc2c3c(c1)ccc1cccc(c13)C2`, “inactive”. As for `CCOC(=O)[C@H](CCc1ccccc1)N[C@@H](C)C(=O)N1CC2(C[C@H]1C(=O)O)SCCS2`, the outcome was inactive. In the case of `COc1cc(S(C)=O)ccc1-c1nc2ncccc2[nH]1` (stereo not given), the result was inactive. As for `Cc1cccc(C)c1OCC(C)N` (stereo not given), the entry is “inactive”.

With `NS(=O)(=O)c1ccc(C(=O)O)cc1`, the result was inactive.

`CC(C)OC(=O)C(C(=O)OC(C)C)=C1SC=CS1`: the result was inactive.

These data come from PubChem BioAssay (EPA / NIEHS).
